Most compounds without a hit are left out; they make up all but 14% or so of the library.
Sm TGR block – blocks Schistosoma mansoni thioredoxin glutathione reductase. purified TGR, DTNB reduction, TNB absorbance 405 nm. Potency, µM (top dose mostly 114 µM), without a hit: at the top dose activity change, negative = inhibition, actives largely listed as inhibitors. hit rate 3% among 360,000. Q962Y6; also: potency is read from the fitted curve at half-maximal effect; nearly all actives have a fitted effect of over 60% in size
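TGR 20 nM + NADPH 100 uM (dispensed conc.), cpd preinc 15 min RT; start with NADPH (500 uM addition) then DTNB (15 mM addition). Kinetic TNB absorbance, 405 nm filter. Four-parameter Hill fit across titration.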
Pf growth 48h – inhibits P. falciparum growth in the first generation, 48 h; P. falciparum luciferase growth in erythrocytes, 48 h; Potency, µM (top dose mostly 28.7 µM), inactives show at the highest dose activity change, negative = inhibition, actives largely listed as inhibitors; hit rate 5.9% among 310,000; AID 504832; also: potency is read from the fitted curve at half-maximal effect
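Erythrocytes infected with P. falciparum carrying an integrated firefly luciferase reporter (2% hematocrit, 0.1% parasitemia final) were exposed to compounds in RPMI 1640 with 0.5% Albumax at 37 C, 5% CO2. Growth inhibition was scored as reduced luminescence.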
Giardia FBPA inh – blocks Giardia fructose-bisphosphate aldolase activity; Potency, µM (doses to about 59.6 µM), for inactives: at the top dose activity, negative = inhibition, actives largely listed as inhibitors; purified Giardia FBPA; A8B2U2; hit rate 0.71% among 290,000; also: potency is read from the fitted curve at half-maximal effect; nearly all actives have a fitted effect of over 55% in size
Target sequence (A8B2U2 whole entry, looked up): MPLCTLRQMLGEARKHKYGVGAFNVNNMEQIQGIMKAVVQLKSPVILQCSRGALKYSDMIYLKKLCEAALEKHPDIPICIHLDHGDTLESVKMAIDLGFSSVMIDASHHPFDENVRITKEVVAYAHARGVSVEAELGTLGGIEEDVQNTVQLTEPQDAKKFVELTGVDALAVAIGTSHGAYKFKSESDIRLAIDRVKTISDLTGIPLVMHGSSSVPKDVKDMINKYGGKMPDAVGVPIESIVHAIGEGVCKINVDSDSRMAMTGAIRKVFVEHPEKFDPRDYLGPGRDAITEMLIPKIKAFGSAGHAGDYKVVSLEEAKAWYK
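Giardia FBPA (40 nM reagent) was preincubated 10 min at RT with compound (up to 57.5 uM final), then substrate plus GAPDH/TPI/NAD/arsenate coupling system with diaphorase/resazurin was added; resorufin fluorescence (525/598 nm) was read after 20 min.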
HCMV antiviral – inhibitors of human cytomegalovirus; HFF cells, HCMV-luciferase reporter, 72 h; active compounds read low; hit rate 4.5% among 410,000; activity change, negative = inhibition, % at 57.5 µM; AID 1259415; in the data active = activity change below about -60%; inconclusive = no clear call, values can overlap the other calls; inactive = above about -39%
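Two compound doses tested in HFFs infected with HCMV-luciferase, MOI 1 PFU/cell, 72 h at 37C. Lysate luminescence read with OneGlo; data normalized against buffer-only and 10uM Salinomycin inhibitor controls.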
Pf growth 96h – P. falciparum growth inhibition at 96 hours; P. falciparum luciferase reporter growth, 96 h; Potency, µM (highest dose often 28.7 µM), without a hit: at the highest dose activity change, negative = inhibition, hits mostly inhibitors; hit rate 6.9% among 320,000; AID 504834; also: potency is read from the fitted curve at half-maximal effect
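Erythrocytes infected with luciferase-expressing P. falciparum were dispensed at 2% hematocrit and 0.05% parasitemia (final), then incubated with compounds 96 hours at 37 C in 5% CO2. Luminescence after detection reagent addition reported growth.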
Active calls of the source: *; ? = inconclusive; · = no result given. Unless noted, calls follow the shape of the dose curve; as a rule, active = well fitted curve in the direction sought with a large enough effect; inconclusive = small, poorly fitted or top-dose-only effect, or another doubt; inactive = no such curve, though single readings can be large; an effect the other way counts as inactive or inconclusive. % is scaled to controls: 0 for no effect and ±100 for the full control effect.

SMILES	Sm TGR block	Pf growth 48h	Giardia FBPA inh	HCMV antiviral	Pf growth 96h
O=C(CCl)N1CCN2C(=O)c3ccccc3C12c1ccc(Cl)cc1 (stereo not drawn)	2.5µM*	-4%	-5%	-115*	?
C/C(=N\N=C1\NC(=O)CC(C(=O)O)S1)c1ccc(F)cc1 (stereo not drawn)	-25%	-1%	-10%	-31	26%
CC(=O)NCCNc1nc(-c2ccc(N(C)C)cc2)nc2ccccc12	·	·	-8%	·	·
CCc1cc2c(=O)c(-c3nc(C)cs3)c(CCCC(=O)O)oc2cc1O	0%	3%	0%	4	9.3µM*
Cc1nc2cc(C(F)(F)F)ccc2n1C1CCN(Cc2nnnn2Cc2cccs2)CC1	-1%	9.3µM*	2%	58	-89%
Clc1ccc(-c2cc3nc(NCc4cccc(Cl)c4)ccn3n2)cc1	·	·	·	90	·
Cc1cccc(NS(=O)(=O)c2c(C)nc3scc(C)n3c2=O)c1	0%	?	·	-70*	16%
COc1ccc(CCn2c(=N)c(C(=O)NCCN3CCOCC3)cc3c(=O)n4cccc(C)c4nc32)cc1OC	3%	0.74µM*	·	-95*	0.41µM*
O=S(=O)(NCc1ccccc1F)c1cccc(S(=O)(=O)N2CCOCC2)c1	-3%	8.3µM*	1%	1	63%
Cc1ccc[n+](CC(=O)c2ccc(Cl)cc2)c1	6%	4%	11%	10	0.83µM*
Cc1ccc(N2C(=O)C3CC(c4ccccc4)=C4C5C=CC(C6C(=O)N(c7ccc(C)cc7C)C(=O)C56)C4C3C2=O)c(C)c1 (stereo not drawn)	-14%	2.1µM*	-7%	·	·
CC(Oc1ccc(Cl)cc1)C(=O)N/N=C/c1ccsc1 (stereo not drawn)	10%	19%	-9%	45	-1%
Cc1ccc(C=NNc2nc3c([nH]2)c(=O)n(C)c(=O)n3C)cc1	·	·	·	15	·
COc1ccc(Cc2c(-c3ccc(F)cc3)nc3c4ccccc4ccn23)c(C)c1	·	·	·	31	·
COc1ccccc1CCC(=O)Nc1ccc2c(c1)CN(CCCn1cccn1)CC2	-10%	8.3µM*	·	-23	-15%
COc1ccccc1NC(=O)c1c(NCc2ccc(OC)c(OC)c2OC)sc2c1CCC2	2%	·	·	-14	·
OC[C@@H]1O[C@@H](O)[C@H](O)[C@H](O)[C@@H]1O	·	·	2%	·	·
COc1ccc(/C=C2\C(=O)NC(=S)N(C)C2=O)cc1C	7.1µM*	0%	?	-15	37%
Cc1cccc(NC(=O)CN2C(=O)C3CC=CCC3C2=O)c1C (stereo not drawn)	·	·	·	-11	·
Cc1c(C(=O)NC(C)c2ccccc2)c(-c2ccccc2)nn1-c1ccccc1 (stereo not drawn)	1%	10µM*	13%	-3	?
COc1ccc(N2C(=O)[C@@H]3[C@H](C2=O)[C@H]2c4ccccc4C=CN2[C@@H]3C(C)=O)cc1	40µM*	-9%	?	-33	-10%
Cc1ccc(C(=O)N/C(=C\c2ccccc2)C(=O)NCCCn2ccnc2)cc1	-2%	-7%	5%	?	6%
CCOC(=O)CNC(=O)CSc1nc(-c2ccc(OC)cc2)ns1	5%	32%	-1%	92	133%
CCCn1c2c(c(=N)c3c1CCC3)CCCC2	9%	0.37µM*	3%	-97*	0.12µM*
CC(C)CNc1nnnc2c1sc1nc(N3CCOCC3)c3c(c12)CCCC3	16%	1.7µM*	8%	?	1.3µM*
SMILES	Sm TGR block	Pf growth 48h	Giardia FBPA inh	HCMV antiviral	Pf growth 96h
COCCOC(=O)C1=C(C)NC(C)=C(C(=O)OC(C)C)[C@@H]1c1cccc([N+](=O)[O-])c1	·	·	-9%	·	·
CC(C)(C)c1ccc(-n2ncc3c2CCCC3NC(=O)CCN2CCCCC2=O)cc1 (stereo not drawn)	0%	?	·	-64*	94%
COc1ccccc1C1C(C#N)=C(N)Oc2cc(C)n(CCCn3ccnc3)c(=O)c21 (stereo not drawn)	50µM*	-8%	?	59	·
COc1ccc(C2(C)NC(=O)N(CC(=O)Nc3ccc(Br)cc3F)C2=O)cc1OC (stereo not drawn)	8%	?	2%	-17	3.7µM*
CC(C)c1ccc(S(=O)(=O)/N=C2\C=C(NS(=O)(=O)c3ccccc3)C(=O)c3ccccc32)cc1	?	-30%	?	-31	4%
COC(=O)CN(C)C(=O)c1ccc2nc(Cc3cccc(Cl)c3)oc2c1	7%	0%	23%	35	?
CCN=C1S/C(=C\c2ccc(Sc3ccc(Cl)cc3)o2)C(=O)N1CC	45µM*	?	0%	-8	47%
CSc1nn(CCc2ccncc2)c(=S)s1	35µM*	?	?	-31	-8%
Cc1cc(C)c2nc(-c3ccncc3)cc(C(=O)N3CCN(Cc4ccccc4Cl)CC3)c2c1	-14%	?	-1%	69	4%
O=C(NN=Cc1ccccc1OC(F)F)c1ccc(NS(=O)(=O)c2cccs2)cc1	·	·	·	31	·
Cc1c(C(=O)NCCN2C(=O)S/C(=C\c3cccnc3)C2=O)cccc1[N+](=O)[O-]	8%	5.2µM*	-6%	-19	?
COc1ccc2[nH]cc(CCNc3cc(-c4cccc(C#N)c4)ncn3)c2c1	·	·	-21%	·	·
COc1ccc(/C=N/NC(=O)c2[nH]c3ccc(Br)cc3c2-c2ccccc2)c(C(=O)O)c1OC	-8%	6%	?	-63*	31%
Cn1c(=O)oc2cc(S(=O)(=O)NCCC(=O)Nc3ccc(F)cc3F)ccc21	-3%	·	·	9	·
O=C(NC(=S)Nc1ccc(S(=O)(=O)N2CCCCC2)cc1)c1cccs1	?	8%	?	-15	6%
Cc1ccc(CC(=O)Nc2nc3c(s2)CCCC3)cc1	-16%	49%	-1%	-73*	·
COc1ccc(C(O)(CCN2CCOCC2)c2ccccc2)cc1 (stereo not drawn)	?	4%	10%	-18	?
O=C(c1ccc([N+](=O)[O-])cc1)N1CCC(n2nnc3cc(F)ccc32)CC1	5%	66%	16%	-12	-17%
CCN(C(=O)COC(=O)/C=C/c1ccco1)c1c(N)n(Cc2ccccc2)c(=O)[nH]c1=O	20µM*	-23%	·	10	-26%
C/C(=N/Nc1ccnc2cc(Cl)ccc12)c1ccc(N)cc1	-8%	0.83µM*	·	-32	0.47µM*
N=C1c2ccccc2CN1NC(=O)C1CC1	7%	0%	-2%	-21	-1%
CCc1cc(C(=O)N=Nc2c(O)[nH]c3c(Br)cc(Br)cc23)c2ccccc2n1	-2%	-24%	-7%	-31	4.7µM*
CCc1nn2c(=O)c(S(=O)(=O)Nc3ccc(C)c(C)c3)c(C)nc2s1	1%	·	·	-88*	·
O=C(/C=C/c1cccnc1)c1cccc(O)c1	28µM*	-27%	-25%	25	-16%
